CHX counter = counter-screen hit for Shiga toxin inhibitors, cycloheximide. AID 2314. max response, %. cell reporter, cycloheximide protein synthesis inhibition counterscreen. 300,000 compounds, 12% hits; in the data active = max response mostly above about 13%, no sharp cut-off; inactive = mostly below about 14%; note: read at 38.3 µM for the half of the compounds with a filed dose; 0% is about no effect
Shiga inhibitor = inhibitors of Shiga toxin in Vero cells; 290,000 compounds, 9.2% hits; AID 2315; inhibition, % at 38.7 µM; Vero cells, Shiga toxin protein synthesis inhibition reporter; in the data active = inhibition mostly above about 28%, no sharp cut-off; inactive = mostly below about 43%; note: 0% is about no effect
Pf growth 96h = P. falciparum growth inhibition at 96 hours. 320,000 compounds, 6.9% hits. P. falciparum luciferase reporter growth, 96 h. Potency, µM (highest dose often 28.7 µM), inactives show at the highest dose activity change, negative = inhibition, hits mostly inhibitors; note: potency is the fitted concentration of half-maximal effect; % is set by controls: 0 for no effect and ±100 for the full control effect
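P. falciparum expressing integrated firefly luciferase, in erythrocytes at 2% hematocrit, 0.05% parasitemia, incubated with compounds 96 h at 37 C, 5% CO2. Growth inhibition read as loss of luminescence; two-generation exposure targets delayed-death apicoplast inhibitors.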
Pf growth 48h = inhibits P. falciparum growth in the first generation, 48 h; P. falciparum luciferase growth in erythrocytes, 48 h; Potency, µM (titrated, usually from 28.7 µM), for the others: top-dose activity change, negative = inhibition, hits mostly inhibitors; 310,000 compounds, 5.9% hits; note: potency is the fitted concentration of half-maximal effect; % is set by controls: 0 for no effect and ±100 for the full control effect
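First compound was added to culture medium, then infected red cells at 0.1% parasitemia and 2% hematocrit (final). After incubation at 37 C under 5% CO2, luciferase detection reagent was dispensed and light output recorded.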
* hit, by the source's call; ? = inconclusive; . = no result given; [ ] = another dose, or the depositor's remark. Sampled rows, rich in hits. Any-hit rate of the full collection: about 21%. Unless noted, calls come from the whole dose curve; as a rule, active = well fitted inhibition curve with a large enough effect; inconclusive = small, poorly fitted or top-dose-only effect, or another doubt; inactive = no such curve, though single readings can be large or run the other way.

SMILES	CHX counter	Shiga inhibitor	Pf growth 96h	Pf growth 48h
Cc1ncc(CO)c(/C=N/Nc2cccc(Cl)n2)c1O	21	25	45%	?
COc1ccccc1N(C)S(=O)(=O)c1ccc(C(=O)N(C)Cc2ccc(Cl)s2)cc1	.	.	?	12µM*
O=C(N/N=C/c1cccs1)C(=O)N1CCCC1	28*	48	-29%	19%
CCC(C)(C)NC(=O)CN(Cc1ccc(OC)cc1)C(=O)CCC(=O)Nc1nccs1	-2	-8	-3%	-15%
CCc1ccc(/C=N/NC(=O)c2nnn(-c3nonc3N)c2CN2CCOCC2)cc1	-3	9	7%	-21%
O=C(NCCCc1ccccc1)Nc1ccccc1	19	35	91%	-16%
CNC(=O)CCCCC(=O)N/N=C/c1ccc(Cl)cc1Cl	-5	-6	-10%	-14%
CSCCC(NC(=O)c1ccccc1Br)C(=O)N1CCCCCCC1 (stereo unspecified)	.	.	12%	?
COC(=O)c1[nH]c2ccc(C)cc2c1NC(=O)CN1CCC(C)CC1	-5	-19	?	-18%
CCOc1ccc(CN(C(=O)c2ccccn2)c2ccc(OC)c(Cl)c2)cc1	31	64*	3%	10%
Cc1ccc(NC(=O)CSc2ccccc2NC(=O)c2ccccc2)cc1Cl	34*	18	84%	22%
COc1ccc(/C=C/C(=O)c2ccc[nH]2)c(OC)c1OC	26*	100*	27%	31%
CC(=O)Cc1nsc(Nc2ccccc2)n1	12	20	15%	.
CC(=O)c1ccc(-c2nnc(CCC(=O)N(C)Cc3cccc4cnccc34)o2)s1	-3	6	?	?
Cc1nc2cc(-c3ccccc3)nn2c(C)c1CCC(=O)NCc1ccco1	39*	68*	?	.
COc1ccc(C2=NOC3(CC(=O)N(c4ccc(F)cc4)C3=O)C2)cc1 (stereo unspecified)	-2	2	?	?
O=C(c1ccccc1)N1CCN(CC#Cc2ccccc2)CC1	29*	82*	141%	59%
O=c1[nH]c(/C=C2\C=Nc3ccccc32)c(O)n1Cc1ccccc1F	2	40	-22%	?
COc1ccc(-c2nn(-c3ccccc3)cc2/C=N/n2cnnc2)cc1OC	-3	-2	-14%	?
Cc1c(C)c2c(OCC(=O)Nc3cccnc3)cc3c(c2oc1=O)CCC(C)(C)O3	-2	-7	4.1µM*	?
OC(CN1CCN(C(c2ccccc2)c2ccccc2)CC1)c1ccc(Br)cc1 (stereo unspecified)	-4	11	1.3µM*	.
COC(=O)C(O)(NC(=O)OCc1ccccc1)C(F)(F)F (stereo unspecified)	1	-4	37%	0%
CC1CC(C)CN(C(=O)CNC(=O)c2sc3ccccc3c2Cl)C1 (stereo unspecified)	.	.	-83%	?
COc1ccc(C(=O)N(C)Cc2ccc(C)o2)cc1OC1CCN(C(C)C)CC1	4	-3	-5%	-11%
CC1=C/C(=N\OS(=O)(=O)c2ccccc2)C(C)=CC1=O	8.3*	18	4.1µM*	.
SMILES	CHX counter	Shiga inhibitor	Pf growth 96h	Pf growth 48h
O=[N+]([O-])c1ccc(S(=O)(=O)NCCc2cn3ccccc3n2)cc1	-5	-15	-16%	19%
Cc1ccc(C)c(S(=O)(=O)N2CCCOC2CNC(=O)C(=O)NC2CC2)c1 (stereo unspecified)	2	-5	8%	1%
COc1ccc(NC(=O)c2ccc(F)c(F)c2)c2ccccc12	-5	32	9%	-3%
Cn1cnnc1SCC(=O)c1ccc2c(c1)OCO2	-2	-5	-29%	.
CCOc1ccccc1Nc1ccnc2cc(Cl)ccc12	-1	-4	21%	2.6µM*
CCOc1cccc(=O)c2c(C)n(CC(=O)c3ccccc3)c(C)c12	2	-7	44%	8.3µM*
O=C(CSc1ccc(Cl)cc1)Nc1ccc(N2CCN(C(=O)c3ccco3)CC2)cc1	-2	-5	.	12µM*
O=C(Nc1ccc(-c2nc3ccc(NC(=O)c4cccs4)cc3[nH]2)cc1)c1cccs1	-2	-24	.	2.6µM*
S=C(NCc1ccc(Cl)cc1)NC1CCN(Cc2ccccc2)CC1	-2	-4	23%	-13%
COc1ccc(-n2nc3cc(C)c(N)cc3n2)cc1Cl	40*	39*	5%	121%
O=C(COc1ccccc1Cl)Nc1ccc2oc(=O)ccc2c1	12	31	0%	29%
COc1cc(OC)c(-c2nn3c(C4CCCCC4)nnc3s2)cc1OC	-4	-3	44%	5.2µM*
C=CCN1C(=O)c2ccc(C(=O)N(CCC)CC(=O)Nc3ccccc3C)cc2C1=O	.	.	18%	57%
